# PubChem BioAssay
# Activity calls are given as the source filed them.
# Experiments:
# Albumin (Bos taurus) = Albumin (Bos taurus) (UniProt P02769); test: bovine serum albumin binders on microarray, profiling panel, artefact control for SMM control protein annotation, biochemical, small-molecule microarray, Alexa647 label, 635/667 nm fluorescence (AID 1118); settings: BSA-A647 binding, fluorescence 635 nm, higher = more signal;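 further: score merges 667 nm emission intensity and signal-to-noise per printed compound spot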
# [1] = small-molecule microarray binders of probe aXIP, primary screen, biochemical, NeuroSMM set, 635/667 nm fluorescence (AID 1119); settings: higher = more signal, called active from +8 up or from −8 down;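 further: probe is the protein aXip251-270 applied at 1 µg/mL to compound-printed slides; binding of probe to printed compounds measured as 667 nm fluorescence plus signal to noise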
# [2] = small-molecule binders of probe aNOTCH3, primary screen, biochemical, small-molecule microarray, 635/667 nm fluorescence (AID 1120); settings: higher = more signal;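 further: probe is a biotin-tagged antibody raised against NOTCH3 rather than NOTCH3 protein; score merges spot fluorescence near 667 nm with spot signal to noise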
# [3] = small-molecule binders of probe aNOTCH2, primary screen, biochemical, small-molecule microarray, 635/667 nm fluorescence (AID 1121); settings: higher = more signal;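 further: score merges feature fluorescence read at 667 nm with its signal to noise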
# [4] = target: Carbonic anhydrase 2 (Homo sapiens) (UniProt P00918); test: CAII small-molecule binders, profiling panel, biochemical, small-molecule microarray, Alexa647-labelled CAII (AID 1122); settings: CAII-A647 binding fluorescence, higher = more signal
# [5] = COS7 lysate on small-molecule microarray, probe aHis, 635 nm (AID 1123); settings: COS7 cell lysate, fluorescence, higher = more signal;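 further: z-score combines 667nm fluorescence intensity with signal-to-noise per printed compound spot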
# [6] = compound binding in COS7 lysate, probe aLAP1, primary screen, cell lysate, small-molecule microarray (AID 1124); settings: probe aLAP1, fluorescence, higher = more signal;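 further: lysate comes from COS7 cells expressing LAP1 and is applied at 0.3 µg/mL; score merges spot fluorescence near 667 nm with signal-to-noise over triplicate slides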
# Sam68 (KHDRBS1) = test: Sam68 small-molecule binders, primary screen, biochemical, small-molecule microarray, 635 nm fluorescence (AID 1125); settings: small-molecule microarray binding, higher = more signal;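 further: score merges 667 nm channel intensity with signal to noise over triplicate slides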
# [7] = system: Chordin-like protein 2 (CHRDL2); test: CHRDL2 small-molecule binders, primary screen, biochemical, small-molecule microarray, 635 nm fluorescence (AID 1126); settings: small-molecule microarray binding, fluorescence 635 nm; higher = more signal;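 further: printed compound slides probed with Chrdl2 protein at 4 µg/mL for 1 h at 4 C; score merges 667 nm emission intensity with signal to noise over three replicate slides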
# [8] = target: Concanavalin-A (Canavalia ensiformis) (UniProt P02866); test: ConA small-molecule binders, primary screen, artefact control for SMM control protein annotation, biochemical, small-molecule microarray, Alexa647 label, 635 nm (AID 1127); settings: ConA-A647 binding fluorescence, higher = more signal;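 further: z combines 667 nm emission intensity with signal-to-noise across three replicate slides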
# Concanavalin-A (Canavalia ensiformis), sequence (P02866 whole entry, looked up): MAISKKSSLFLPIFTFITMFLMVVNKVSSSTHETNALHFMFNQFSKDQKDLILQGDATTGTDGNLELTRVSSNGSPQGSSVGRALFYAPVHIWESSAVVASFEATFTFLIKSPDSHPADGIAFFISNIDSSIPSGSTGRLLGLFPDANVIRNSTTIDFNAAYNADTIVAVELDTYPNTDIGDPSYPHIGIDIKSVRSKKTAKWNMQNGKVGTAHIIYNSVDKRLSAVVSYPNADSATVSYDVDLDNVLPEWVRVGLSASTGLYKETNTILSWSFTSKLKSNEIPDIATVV
# Albumin (Bos taurus), sequence (P02769 whole entry, looked up): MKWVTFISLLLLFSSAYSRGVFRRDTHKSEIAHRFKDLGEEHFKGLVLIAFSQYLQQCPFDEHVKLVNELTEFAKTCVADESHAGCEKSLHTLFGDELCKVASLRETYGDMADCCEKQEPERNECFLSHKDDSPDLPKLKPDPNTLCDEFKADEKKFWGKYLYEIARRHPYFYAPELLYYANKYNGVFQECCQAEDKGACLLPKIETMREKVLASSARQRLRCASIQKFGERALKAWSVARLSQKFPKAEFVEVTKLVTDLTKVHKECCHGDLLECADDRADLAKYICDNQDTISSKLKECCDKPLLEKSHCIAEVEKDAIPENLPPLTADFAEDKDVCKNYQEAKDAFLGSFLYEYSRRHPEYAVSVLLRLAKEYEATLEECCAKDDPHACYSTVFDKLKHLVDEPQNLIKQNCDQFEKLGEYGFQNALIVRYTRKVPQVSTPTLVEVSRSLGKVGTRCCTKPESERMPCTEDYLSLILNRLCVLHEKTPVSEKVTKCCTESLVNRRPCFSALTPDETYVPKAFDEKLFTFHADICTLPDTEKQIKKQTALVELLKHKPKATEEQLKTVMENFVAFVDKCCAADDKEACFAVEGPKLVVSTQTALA
Structure (SMILES),composite z-score (Albumin (Bos taurus)),composite Z-score [1],composite z-score [2],composite z-score [3],composite z-score [4],composite z-score [5],composite z-score [6],composite z-score (Sam68 (KHDRBS1)),composite z-score [7],composite z-score [8]
COc1ccc(NN2C(C(O)c3cc(OC)c(OC)c(OC)c3)C=CC3C(=O)N(C4CCCCC4)C(=O)C32)cc1 (stereo not given),1.02,0.487 (inactive),0.831,0.531,0.211,2.42,0.754,1.3,-1.2,1.1
C#CCCCON=C1C[C@@H](O)[C@@H](O)[C@@H]2[C@@H]3C(=O)N(Cc4ccc5c(c4)OCO5)C(=O)[C@@H]3CC[C@H]12,0.86,0.756 (inactive),0.116,-0.181,0.495,1.21,0.786,1.15,0.558,0.752
O=C1C2C=CC(C(O)Cc3ccccc3)N(Nc3ccc([N+](=O)[O-])cc3)C2C(=O)N1c1ccccc1 (stereo not given),0.944,-0.205 (inactive),0.357,0.401,0.759,1.02,0.517,0.719,0.709,0.185
Cc1ccc(N2C(=O)c3ccccc3[C@](C)(C(=O)O)[C@@H]2c2ccc(CO)cc2)nc1,-1.29,-0.313 (inactive),-0.414,-0.228,0.289,-0.471,0.067,-1.17,-1.77,-1.14
CC(=O)NCCCC[C@@H]1NC(=O)[C@@H]2C[C@H](C(=O)NCCCCCNC(=O)CS)[C@H](c3ccc(O)cc3)N2C1=O,-0.0591,1.43 (inactive),-0.282,-0.203,0.497,0.534,-0.377,-0.0077,-0.13,-0.579
COc1ccc([Si](C)(C)[C@@H]2[C@@H](CCO)O[C@]3(C(=O)N(Cc4ccccc4)c4ccccc43)[C@H]2C)cc1,0.152,0.158 (inactive),-0.113,-0.125,-0.0193,0.141,0.0521,0.555,-0.0822,0.421
CCCC=C(CCC)[C@@H](NS(=O)(=O)c1ccc(C(F)(F)F)cc1)c1ccc(-c2ccccc2)cc1,0.822,-0.118 (inactive),0.305,-0.0467,0.279,2.24,0.348,1.21,-0.386,0.882
O=C(NCc1ccccc1)[C@@]1(CCS(=O)(=O)c2ccccc2)COC(c2ccc(OCCCO)cc2)=N1,0.514,0.294 (inactive),0.291,0.0539,0.808,3.01,0.72,1.3,-0.696,1.17
O=C1O[C@H](c2ccccc2)[C@H](c2ccccc2)N2[C@H]1[C@@H](C(=O)NC[C@H](O)c1ccccc1)[C@]1(C(=O)Nc3ccc(C#CC4=CCCCC4)cc31)[C@H]2c1ccc(OCCO)cc1,0.534,0.318 (inactive),0.141,-0.0741,0.522,0.864,0.402,1.31,0.424,1.11
N#Cc1ccc(NN2C(C(O)CCc3ccccc3)C=CC3C(=O)N(c4ccccc4)C(=O)C32)cc1 (stereo not given),1.06,0.265 (inactive),0.123,0.0532,0.745,2.21,0.647,0.924,-0.794,0.831
COc1cc2c(cc1OC)CN(C(=O)[C@H]1[C@@H]3C(=O)O[C@@H](c4ccccc4)[C@@H](c4ccccc4)N3[C@@H](c3ccccc3OCCO)[C@]13C(=O)Nc1ccc(C#CC4(O)CCCCCC4)cc13)CC2,0.168,0.267 (inactive),-0.0043,-0.0211,0.314,2.12,0.982,1.3,0.454,1.13
COc1ccc(CCN2C(=O)[C@@]3(c4ccc([N+](=O)[O-])cc4)CC(=O)N(CC45CC6CC(CC(C6)C4)C5)[C@@H]3c3ccc(CO)cc32)cc1,-0.181,0.653 (inactive),0.323,0.0437,0.446,1.38,-0.415,0.644,0.569,0.402
CC(C)C[C@@H]1NC(=O)[C@H]2C[C@@H](C(=O)NCCCCCC[N+](C)(C)C)[C@@H](c3ccc(O)cc3)N2C1=O,0.34,0.448 (inactive),-0.126,-0.164,0.717,0.439,0.102,-0.907,0.362,0.452
C=C[C@H](OC)[C@@H](OC(=O)Nc1ccc(SC)cc1)c1ccc(O)c(F)c1,0.661,1.13 (inactive),0.0864,-0.182,0.699,2.82,0.694,1.24,-0.267,0.187
CO[C@H]1COC(=O)CC=C[C@@H](C)COC(=O)[C@@H](C)NC(=O)CC=C[C@@H]1C,-1.07,2.3 (inactive),-0.0345,-0.153,-0.681,-0.736,-0.495,0.787,1.59,-0.704
Cc1ccc(N2C(=O)c3ccccc3[C@@H](C(=O)NCc3ccccc3)[C@@H]2c2ccc(CO)cc2)nc1,-1.29,-0.816 (inactive),-0.0328,-0.0272,0.451,3.91,-0.0641,-0.931,0.465,-1.28
CC(C)N1CC=CC23O[C@@H]4/C=C\CCCOC(=O)C4[C@H]2C(=O)N(CCCCCO)[C@@H]3C1=O (stereo not given in full),-1.71,-0.0102 (inactive),-0.448,-0.169,0.945,-0.0414,0.64,-1.74,-1.9,-1.26
CO[C@H]1COC(=O)[C@@H](OCc2ccccc2)C=C[C@H](C)[C@@H](OC)COC(=O)[C@H](OCc2ccccc2)C=C[C@@H]1C,-0.695,-0.738 (inactive),-0.0682,-0.179,-0.516,-0.838,-0.885,-0.693,-0.51,-0.218
CO[C@H]1COC(=O)[C@H](C)COC(=O)[C@H](Cc2ccccc2)NC(=O)CC=C[C@H]1C,-1.16,0.72 (inactive),0.62,0.087,-0.612,-0.826,0.266,-1.02,1.53,-0.994
C=CCC(OC(C)=O)[C@@H]1[C@@H](N(Cc2cc3ccccc3o2)C(=O)Cc2ccc(F)cc2)c2cc(OCCCO)ccc2N1C(=O)c1ccc(-c2ccccc2)cc1 (stereo not given in full),-0.182,-0.765 (inactive),-0.0881,0.0017,-0.309,0.125,-0.546,-0.533,-0.26,-0.764
C=CC[C@]1(C(=O)O)N=C(c2ccc(OCCCO)cc2)O[C@H]1c1ccccc1N=[N+]=[N-],0.548,0.0407 (inactive),0.0807,-0.159,0.668,1.45,1.24,0.0203,-0.37,0.642
C=CCNC(=O)[C@H]1[C@@H]2C(=O)O[C@@H](c3ccccc3)[C@@H](c3ccccc3)N2[C@@H](c2ccc(O)cc2)[C@]12C(=O)Nc1ccc(C#CCNC(N)=O)cc12,-0.273,0.593 (inactive),-0.174,0.12,0.78,0.789,0.0128,0.213,-1.02,-0.649
COCCOC(=O)N1C(=O)[C@@]2(c3cc(C#CC4=CCCCC4)ccc31)[C@H](C(=O)NC[C@H](O)c1ccccc1)[C@H]1C(=O)O[C@H](c3ccccc3)[C@H](c3ccccc3)N1[C@@H]2c1ccc(OCCO)cc1,0.723,-0.0384 (inactive),0.0739,-0.0986,0.224,1.9,-0.0647,1.3,0.629,1.12
CO[C@@H]1COC(=O)[C@H](C)NC(=O)CC=C[C@@H](C)[C@H](OC)COC(=O)[C@H](C)NC(=O)CC=C[C@H]1C,-0.406,0.137 (inactive),-0.226,-0.124,-0.305,-0.466,0.0381,0.315,1.16,0.44
